In ChEMBL document CHEMBL3988442, “University of Dundee, Small-Polar-MMV Screening Library” (2021):

biological target: Shiga toxin 2 (Escherichia coli O157:H7) (UniProt P09385+P09386); assay: E. coli 0.157:H7 Shiga Toxin SOP - stx2 screening assay; assay type: functional; design: scale not given: direction of the effect not stated beside the values; conditions: 30 µM

Going from `CS(=O)(=O)NCc1cc2n(n1)CCCN(Cc1cccc(C#N)c1)C2` to `Cn1ccnc1CN1CC[C@@H](NS(C)(=O)=O)[C@@H]1Cc1cccnc1`, the Percent Effect falls from 18.6% to -4.31%.

First: CC(C)n1ccnc1CN1CCCN(C(=O)c2cc(Cl)c[nH]2)CC1
Second: CC(C)n1cc(CN2CCCN(C(=O)c3nccnc3N)CC2)cn1
The Percent Effect of the first is lower: -53.1% for the first, -11.2% for the second.

Going from `O=C(c1cnccn1)N1CCc2onc(CN3CCOCC3)c2C1` to `C[C@@H]1C[C@@H]2CCN(C(=O)c3cnccn3)C[C@H]2O1`, the Percent Effect falls from -5.1% to -15.2%.

First: Cc1nc(C)n(CC2CCCN2Cc2nc(C3CC3)no2)n1 (stereo not given)
Second: CC(C)Cc1noc(CN2CCCC(Cn3cncn3)C2)n1 (stereo not given)
The Percent Effect of the first is lower: -16.4% for the first, -14.7% for the second.

Compared with `CCCS(=O)(=O)N1CCOCC2(CCN(c3ccccn3)C2)C1` (stereo not given), `Cc1ccccc1N1CC2(CCN(S(=O)(=O)C3CC3)C2)CC1=O` (stereo not given) is higher in Percent Effect: -23.9% for the first, -4% for the second.

Compared with `CCc1nc(C)c([C@H]2CN(C)C[C@@H]2C(=O)Nc2ccc(OC)cc2)[nH]1`, `COc1ncccc1NC(=O)N(Cc1ccc(C)o1)C1CC1` is higher in Percent Effect: 9.62% for the first, 12.1% for the second.

First: COCC1COCCC12CCN(C(=O)CCc1ccccc1)CC2 (stereo not given)
Second: CC(=O)NCC1CCN(CC2CCOc3ccccc3C2)CC1 (stereo not given)
The Percent Effect of the first is lower: -14.9% for the first, 1.04% for the second.

Compared with `CCN1CC2(CC1=O)CN(C(=O)c1ccco1)CCN(C(=O)N(C)C)C2` (stereo not given), `CC(=O)N1CCCN(C(=O)NCCc2ccc(Cl)s2)CC1` is lower in Percent Effect: -12.4% for the first, -19.8% for the second.

Compared with `C[C@@H]1CN(C2(C(=O)N3CCOCC3)Cc3ccccc3C2)C[C@H](C)O1`, `Cc1occc1C(=O)N1CC[C@@H](N2CCOCC2)[C@@H]1Cc1ccccc1` is higher in Percent Effect: -11.4% for the first, 6.03% for the second.

Going from `Cc1nc(-c2ccc(Cl)s2)sc1C(=O)NCCS(N)(=O)=O` to `Cc1ncsc1C(=O)NCCSCc1cccs1`, the Percent Effect falls from -17.2% to -24.7%.

Going from `N#Cc1ccc(OC2CCN(C(=O)c3ccc4c(c3)OCO4)CC2)nc1` to `COc1ccc(C(=O)N2CCC(Nc3cccnn3)CC2)c(OC)c1`, the Percent Effect rises from -32.6% to 8.84%.

First: Cc1nc(CNC(=O)NCC(O)c2ccc(F)cc2F)cs1 (stereo not given)
Second: Cc1cc(C)nc(CCNC(=O)C(c2ccc(F)cc2)N(C)C)n1 (stereo not given)
The Percent Effect of the first is higher: -21.6% for the first, -52.8% for the second.

Going from `Cn1cnnc1S(=O)(=O)C1CCN(S(=O)(=O)c2c(Cl)cccc2Cl)CC1` to `CCN1C[C@@H]2[C@@H](OC)CCN(S(=O)(=O)c3ccccc3)[C@@H]2C1`, the Percent Effect falls from 0.759% to -20.4%.

Going from `CC(=O)N1CCCCC1c1nc2c(c(N3CCCCC3)n1)CN(C)CC2` (stereo not given) to `CC(=O)N1CCC(C(=O)NCCN2CCC(C)CC2)CC1`, the Percent Effect falls from 2.68% to 0.682%.

Compared with `O=C(c1ccccc1OCC1CC1)N1CCCC(n2ccnc2)C1` (stereo not given), `CC(=O)NCC(=O)N1CC[C@H](OCC2CC2)[C@@H]1Cc1cccnc1` is higher in Percent Effect: -13.9% for the first, 5.09% for the second.

Compared with `CCN(Cc1ccc2c(c1)OCO2)C(=O)NC(C)Cn1cccn1` (stereo not given), `CCN(Cc1ccc2c(c1)OCO2)Cc1nc(C)no1` is higher in Percent Effect: -12.4% for the first, 23.9% for the second.

Going from `CCN(CCNC(=O)c1ccccc1Br)C1CC1` to `Cc1ccccc1C(=O)NCc1ccc(N2CCNC(=O)C2)cc1`, the Percent Effect falls from 9.65% to -90.8%.

Compared with `Cc1cnc(N2CCn3cc(CNC(=O)CC4CC4)nc3C2)nc1`, `Cc1nccnc1N1CC[C@@H](NC(=O)c2cnccn2)[C@H](O)C1` is lower in Percent Effect: -22.4% for the first, -24.4% for the second.

First: CN(Cc1ccc(F)cc1)C(=O)NCc1nnc2n1CCCCC2
Second: O=C(NCCCN1CCCC1=O)Nc1ccc(Br)cc1Cl
The Percent Effect of the first is lower: -16.9% for the first, -11% for the second.

Going from `CC(C)NC(=O)N1C[C@H]2C[C@H](C(=O)NCc3ccccc3)[C@@H](C1)O2` to `CCCNC(=O)Nc1cccc2c1CCN(S(C)(=O)=O)C2`, the Percent Effect falls from 1.68% to -15%.
